Compound activity as filed in PubChem.
KDM5B inh: Primary screen for KDM5B Histone Demethylases FDH-coupled qHTS | KDM5B demethylase, FDH-coupled NADH fluorescence (FDH is formaldehyde dehydrogenase) | 2.6% of 220,000 active | Potency, µM (doses to about 57.7 µM), most hits filed as inhibitors; active means well fitted inhibition curve with a large enough effect; further: 0% is about no effect; nearly all actives have a fitted effect of over 70% in size
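Here, H3K4me3 peptide (12.5 µM in substrate mix) is demethylated by KDM5BΔAP, 200 nM final, after 10 min compound exposure. Formaldehyde product is coupled through FDH (0.25 U/mL in mix) to NADH fluorescence; 30-min ΔRFU feeds dose-response curves.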
Numbers without * were called inactive. The full list was thinned out, with hits kept by preference. Potency means the concentration at half of the fitted maximal effect.

`CC(C)N1CC[C@@H]2[C@H]1C(=O)NC[C@H](CCC(=O)N1CCN(c3ccccc3)CC1)N2C` gave KDM5B inh inactive.
Screening COc1ccc2[nH]c(C)c(C(=O)CN3CCCC(C)C3)c2c1 (stereo not given) returned KDM5B inh inactive.
For COc1ccccc1-c1nc(C(=O)NC2CC2)n2ccccc12 the results were KDM5B inh inactive.
`CC(C)(C)c1ccnc(N[C@H]2CO[C@H]3[C@@H]2OC[C@@H]3NC(=O)c2ccco2)n1` gave KDM5B inh inactive.
O=C(Cn1nc2n(c1=O)CCCC2)Nc1ccc(F)cc1 was read as KDM5B inh inactive.
For CCS[C@H]1CCN2C(=O)c3cc(-c4cc(Cl)ccc4OC)ccc3NC(=O)[C@H]12 the results were KDM5B inh inactive.
O=C(c1ccccc1Cl)N1C[C@@H](CO)[C@H](c2nc(C3CC3)no2)C1 was read as KDM5B inh inactive.
COCCNc1cc2c(cn1)CN(Cc1ccccc1)CCN2 was read as KDM5B inh inactive.
`CSc1cccc(N=Cc2cc(Cl)ccc2O)c1` gave KDM5B inh inactive.
Screening CCC(=O)N1CCCC(CN2CCN(c3ccccn3)CC2)C1 (stereo not given) returned KDM5B inh inactive.
COCCNC(=O)C[C@@H]1c2nc(NC(=O)c3ccc(F)cc3)sc2C[C@@H]2[C@](C)(CO)[C@H](O)CC[C@]21C was read as KDM5B inh inactive.
For Cc1ccc2[nH]cc(CCNC(=O)/C=C/c3ccccc3F)c2c1 the results were KDM5B inh inactive.
`O=C(Nc1cc2c(cc1C(=O)C1CC1)OCCO2)c1ccco1` gave KDM5B inh inactive.
`O=C(CSc1nc(Cl)nc2nc[nH]c12)NCCc1ccc(Cl)cc1Cl` gave KDM5B inh inactive.
For CCOC(=O)c1oc2c(c1C)/C(=N\OC(C)=O)CCC2 the results were KDM5B inh inactive.
Screening COc1ccc(-c2cc(N3CCC(NC(=O)c4cccs4)CC3)n[nH]2)cc1 returned KDM5B inh inactive.
Screening Cc1ccc(C)c(N2CCN(C(=O)c3noc(-c4ccc[nH]c4=O)n3)CC2)c1 returned KDM5B inh 28µM*.
For CC(=O)Nc1cccc(-c2cc3c(ccn3Cc3ccncc3)c(N3CCOCC3)n2)c1 the results were KDM5B inh 28µM*.
`CN(C)c1cc(=O)c2ccnc(-c3ccc(N4CCOCC4)cc3)c2o1` gave KDM5B inh 32µM*.
Screening Fc1ccc(-c2csc(SCc3ccccc3F)n2)cc1 returned KDM5B inh inactive.
Screening O=C(CCC[C@H]1NC[C@@H]2CC1CN(Cc1ccccc1)C2)N1CCCCC1 returned KDM5B inh inactive.
For Cc1ccc(Nc2cc(C)nc3c(C)c(C)cc([N+](=O)[O-])c23)cc1 the results were KDM5B inh inactive.
CCc1ccc(NC(=O)CSc2nc3cc([N+](=O)[O-])ccc3o2)cc1 was read as KDM5B inh inactive.
`O=C(Nc1cccc2ccccc12)O[C@@H]1CO[C@H]2[C@@H]1OC[C@@H]2NC(=O)C1CCC1` gave KDM5B inh inactive.
For CCCc1nc2ccccc2c(C(=O)OCC(=O)NCC(C)C)c1CC the results were KDM5B inh inactive.
Cc1ccc(-c2ccc3nnc(CNC(=O)c4cnccn4)n3n2)cc1 was read as KDM5B inh 13µM*.
Screening CSc1ncc(C(=O)N2CCN(c3ccc(F)cc3)CC2)c(C)n1 returned KDM5B inh inactive.
Screening Cc1nc(N2CCN(C(=O)c3ccc(C)c(F)c3)CC2)cc(C(F)(F)F)n1 returned KDM5B inh inactive.
For COc1ccc(-c2cc(N3CCC(NC(=O)c4cc(C)ccc4C)CC3)n[nH]2)cc1 the results were KDM5B inh inactive.
O=C(C1=C(c2ccccc2)S(=O)(=O)CCO1)N(Cc1cccc(F)c1)c1ccccn1 was read as KDM5B inh inactive.
CC(C)CNC(=O)c1ccc2c(c1)NC(C)(COc1ccc3[nH]ccc3c1)CO2 (stereo not given) was read as KDM5B inh 32µM*.
Screening Cc1oc(-c2ccccc2)nc1CC(=O)NCCN1CCOCC1 returned KDM5B inh inactive.
Screening O=C(N(Cc1cccc2[nH]ccc12)C1CC1)C12CC3CC(CC(C3)C1)C2 returned KDM5B inh inactive.
`CCNC(=O)c1cccnc1OC1CCN(C(=O)c2ccccc2C)C1` (stereo not given) gave KDM5B inh inactive.
For CCCOc1ccc(C(=O)NC2CCCCNC2=O)cc1OCC (stereo not given) the results were KDM5B inh inactive.
`O=S(=O)(c1cccnc1)N1CCCCC1CCc1cccs1` (stereo not given) gave KDM5B inh inactive.
For O=C(O)c1cc(-c2cccc(Cl)c2)nc2ccccc12 the results were KDM5B inh inactive.
For COC(=O)c1sc(NC(=O)CC[C@H]2NC(=O)c3ccccc3NC2=O)nc1C the results were KDM5B inh inactive.
For O=C(NC1CCN(CCCc2nc3ccccc3o2)CC1)C1CC1 the results were KDM5B inh inactive.
Screening CC(C)Oc1ccccc1CN1C[C@@H](CO)[C@H](c2ccncc2)C1 returned KDM5B inh inactive.
C#CCNC(=O)c1nc(-c2ccc([S+](C)(=O)[O-])cc2)c2ccccn12 was read as KDM5B inh inactive.
Screening O=C(c1ccccc1)N1CCCN(c2nccc(C(F)(F)F)n2)CC1 returned KDM5B inh inactive.
O=C(O)C1CCc2nnc(C3CCCN(C(=O)c4ccc5c(c4)OC(F)(F)O5)C3)n21 (stereo not given) was read as KDM5B inh inactive.
`COc1ccc(-c2ccc3c(c2)C(=O)N2CC[C@H](NC(=O)C4CCCC4)[C@H]2C(=O)N3)c(OC)c1` gave KDM5B inh 32µM*.
`Cc1cccc2c(C(=O)N3CCN(Cc4ccccc4)CC3)cc(-c3cccnc3)nc12` gave KDM5B inh inactive.
CC(=O)N1C[C@@H]2CCCN3CCC[C@@H]([C@H]23)[C@H]1CCCC(=O)N1CCN(c2ccc(F)cc2)CC1 was read as KDM5B inh inactive.
Screening CN(C)C(=O)c1ccnc(-c2nnc3ccc(NCCN4CCOCC4)nn23)c1 returned KDM5B inh 35µM*.
For CC(C)NC(=O)c1cnc2c(c1)N(C(=O)Cc1cccc(C(F)(F)F)c1)CCC2 the results were KDM5B inh inactive.
Cc1ccc(C(=O)NC[C@H]2O[C@@H](CC(=O)NCCN3CCOCC3)[C@H](O)[C@@H]2O)cc1 was read as KDM5B inh inactive.
Screening CN(Cc1ccccc1C#N)Cc1ccccc1N1CCCCC1 returned KDM5B inh inactive.
Screening COc1ccc(CC(=O)N2CCC(n3nccc3NC(=O)C3CC3)CC2)cc1 returned KDM5B inh inactive.
O=S(=O)(CCN1CCOC(c2ccccc2)C1)c1ccccc1 (stereo not given) was read as KDM5B inh inactive.
CNC(=O)[C@@H](Cc1ccccc1)N1CCC[C@H]1C(=O)NCc1ccccn1 was read as KDM5B inh 28µM*.
`CCOCCNC(=O)c1c(C)noc1-c1ccc(OC)cc1` gave KDM5B inh inactive.
`C=CCNC(=S)Nc1cc(Cl)ccc1C` gave KDM5B inh inactive.
For COc1cccc(CNc2ncncc2-c2nc(-c3ccccc3)no2)c1 the results were KDM5B inh inactive.
Screening CC(=O)N1CCN(Cc2nnc3cc(-c4nc(-c5ccccc5)no4)ccn23)CC1 returned KDM5B inh 6.3µM*.
COc1cccc(-c2nc(-c3nnn4c3COC(c3ccc(Cl)cc3)C4)no2)c1OC (stereo not given) was read as KDM5B inh 25µM*.
`O=c1c2nccnc2nc(SCc2ccccc2F)n1Cc1ccc2c(c1)OCO2` gave KDM5B inh inactive.
